# Inconclusive results are not listed. Activity calls are given as the source filed them. Rule for the calls: active = hit-call score of the fitted dose curve at least 0.9, where 1 is the maximum; inconclusive = response in the unintended direction; inactive = score below 0.9.
# Biological target: human Phosphodiesterase 10 (PDE10), PDE10A (gene 10846) (UniProt Q9Y233)
# Test: NVS_ENZ_hPDE10: NovaScreen (NVS) Enzymatic Assay for human Phosphodiesterase 10 (PDE10) (AID 2283195)
# Summary of the method: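 Fluorescence readout after mobility-shift separation of substrate and product, 1 h reaction with recombinant human enzyme. Single-concentration duplicates at 25 uM, then concentration-response up to 50 uM for chemicals reaching threshold; DMSO baseline.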
# human Phosphodiesterase 10 (PDE10), PDE10A (gene 10846), sequence (Q9Y233 whole entry, looked up): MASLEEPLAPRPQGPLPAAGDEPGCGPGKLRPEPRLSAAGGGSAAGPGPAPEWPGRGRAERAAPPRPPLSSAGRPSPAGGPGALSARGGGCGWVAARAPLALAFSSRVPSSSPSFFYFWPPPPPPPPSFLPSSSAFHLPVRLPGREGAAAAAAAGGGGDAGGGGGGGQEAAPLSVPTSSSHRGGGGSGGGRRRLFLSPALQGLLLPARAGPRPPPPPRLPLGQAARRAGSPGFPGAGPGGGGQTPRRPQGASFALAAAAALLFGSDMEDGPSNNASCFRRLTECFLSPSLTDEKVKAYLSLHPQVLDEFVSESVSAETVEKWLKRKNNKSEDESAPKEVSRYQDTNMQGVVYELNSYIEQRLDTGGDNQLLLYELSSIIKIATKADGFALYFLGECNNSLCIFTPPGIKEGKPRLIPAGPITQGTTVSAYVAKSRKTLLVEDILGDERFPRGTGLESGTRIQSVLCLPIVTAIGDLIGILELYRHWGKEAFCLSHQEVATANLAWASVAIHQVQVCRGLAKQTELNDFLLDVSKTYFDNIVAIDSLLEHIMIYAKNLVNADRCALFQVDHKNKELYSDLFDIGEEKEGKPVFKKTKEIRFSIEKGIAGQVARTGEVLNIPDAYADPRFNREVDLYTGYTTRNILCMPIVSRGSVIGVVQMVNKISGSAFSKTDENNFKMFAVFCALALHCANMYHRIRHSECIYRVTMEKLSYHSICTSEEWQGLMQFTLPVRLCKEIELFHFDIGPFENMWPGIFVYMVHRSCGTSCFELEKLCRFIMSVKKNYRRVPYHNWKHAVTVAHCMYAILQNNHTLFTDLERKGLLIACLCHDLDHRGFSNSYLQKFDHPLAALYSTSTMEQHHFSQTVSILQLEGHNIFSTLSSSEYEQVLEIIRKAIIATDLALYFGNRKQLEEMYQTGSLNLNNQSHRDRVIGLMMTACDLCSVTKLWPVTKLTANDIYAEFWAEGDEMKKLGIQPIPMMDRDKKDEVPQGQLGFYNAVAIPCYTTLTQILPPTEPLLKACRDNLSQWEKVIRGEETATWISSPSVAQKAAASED
Compound,AC50,outcome
Cc1c(Cl)c(=O)oc2cc(O)ccc12,0.582 µM (active),
CCCCC(CC)COCCC#N (stereo not given),,inactive
c1ccc2c(c1)c1cccc3ccc4cccc2c4c31,,inactive
CC1(C)[C@H](C(=O)OCc2cccc(Oc3ccccc3)c2)[C@@H]1C=C(Cl)Cl,,inactive
Nc1cc([N+](=O)[O-])ccc1Cl,,inactive
CCc1c(C)cc(N)c(CC)c1N,,inactive

# Biological target: sheep Cyclooxygenase-1 (Cox1), PTGS1 (gene 443551) (UniProt P05979)
# Sequence (P05979 whole entry, looked up): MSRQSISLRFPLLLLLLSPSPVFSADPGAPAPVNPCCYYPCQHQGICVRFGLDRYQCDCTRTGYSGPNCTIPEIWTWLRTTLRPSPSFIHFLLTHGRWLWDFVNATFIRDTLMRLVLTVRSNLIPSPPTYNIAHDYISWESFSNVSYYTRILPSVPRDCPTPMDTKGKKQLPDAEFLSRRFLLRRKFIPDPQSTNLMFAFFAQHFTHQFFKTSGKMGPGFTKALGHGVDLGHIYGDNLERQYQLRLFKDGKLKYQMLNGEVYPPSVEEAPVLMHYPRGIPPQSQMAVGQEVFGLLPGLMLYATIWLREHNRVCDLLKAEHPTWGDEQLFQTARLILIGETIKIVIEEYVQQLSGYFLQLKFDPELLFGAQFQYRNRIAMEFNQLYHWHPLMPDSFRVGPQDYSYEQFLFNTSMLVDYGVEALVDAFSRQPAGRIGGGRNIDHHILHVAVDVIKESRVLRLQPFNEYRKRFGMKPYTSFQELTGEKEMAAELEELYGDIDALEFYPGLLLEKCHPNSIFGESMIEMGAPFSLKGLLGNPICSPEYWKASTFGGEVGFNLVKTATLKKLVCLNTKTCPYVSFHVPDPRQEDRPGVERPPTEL
# Test: NVS_ENZ_oCOX1: NovaScreen (NVS) Enzymatic Assay for sheep Cyclooxygenase-1 (Cox1) (AID 2283239);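 note: actives reduce cyclooxygenase activity so potencies are for inhibitors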
# Summary of the method: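 Absorbance read-out of cyclooxygenase activity in a cell-free preparation from sheep seminal vesicles, taken 0.66 hour after dosing. Initial testing was in duplicate at 25 uM, and confirmatory testing was run in concentration series.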
Compound,AC50,outcome
CCCCCC(CO)CCC (stereo not given),0.00229 µM (active),
O=C(O)CN(CCN(CC(=O)O)CC(=O)O)CCN(CC(=O)O)CC(=O)O,,inactive
CC(C)(CO)[N+](=O)[O-],,inactive
CC(C)=CCO,,inactive
O=c1[nH]nnc2ccccc12,0.401 µM (active),

# Biological target: guinea pig Leukotriene D4 Receptor (LTD4), CYSLTR1 (gene 100135514) (UniProt Q2NNR5)
# Sequence (Q2NNR5 whole entry, looked up): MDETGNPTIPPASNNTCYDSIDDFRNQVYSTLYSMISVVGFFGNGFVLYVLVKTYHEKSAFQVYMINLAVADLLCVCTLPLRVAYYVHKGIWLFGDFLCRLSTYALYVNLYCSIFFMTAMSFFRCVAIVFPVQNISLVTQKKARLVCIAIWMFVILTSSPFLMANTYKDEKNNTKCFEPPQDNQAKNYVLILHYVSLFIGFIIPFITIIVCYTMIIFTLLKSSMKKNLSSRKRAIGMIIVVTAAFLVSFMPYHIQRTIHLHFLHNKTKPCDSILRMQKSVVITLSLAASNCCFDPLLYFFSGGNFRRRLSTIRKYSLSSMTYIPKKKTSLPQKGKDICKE
# Test: NVS_GPCR_gLTD4: NovaScreen (NVS) G Protein-Coupled Receptor Assay for guinea pig Leukotriene D4 Receptor (LTD4) (AID 2283248)
# Summary of the method: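 Guinea pig lung membrane preparation; bound radioligand measured by filter scintillation after 1 h, loss of signal versus DMSO marking displacement. Compounds tested at 25 uM in duplicate, hits retested to max 50 uM.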
Compound,outcome,AC50
CC(=O)/C=C/C1=C(C)CCCC1(C)C,inactive,
Cc1ccc(O)c(C(C)(C)C)c1,inactive,
Clc1ccc(Cl)c(Cl)c1Cl,inactive,
CCCOCC(C)O (stereo not given),,7.91 µM (active)

# Biological target: human Adenosine A2a Receptor (AdoRA2a), ADORA2A (gene 135) (UniProt P29274)
# Sequence (P29274 whole entry, looked up): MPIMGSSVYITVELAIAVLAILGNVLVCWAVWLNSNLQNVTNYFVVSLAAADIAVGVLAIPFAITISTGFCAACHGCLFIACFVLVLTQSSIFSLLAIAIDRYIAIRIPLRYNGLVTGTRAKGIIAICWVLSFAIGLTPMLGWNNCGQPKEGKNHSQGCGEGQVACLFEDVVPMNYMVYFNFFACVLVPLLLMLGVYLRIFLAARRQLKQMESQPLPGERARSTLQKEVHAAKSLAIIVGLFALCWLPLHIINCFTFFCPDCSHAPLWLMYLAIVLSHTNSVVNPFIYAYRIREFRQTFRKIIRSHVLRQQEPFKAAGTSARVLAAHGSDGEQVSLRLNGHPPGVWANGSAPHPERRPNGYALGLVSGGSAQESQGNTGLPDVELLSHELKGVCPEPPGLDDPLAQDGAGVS
# Test: NVS_GPCR_hAdoRA2a: NovaScreen (NVS) G Protein-Coupled Receptor Assay for human Adenosine A2a Receptor (AdoRA2a) (AID 2283256)
# Summary of the method: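 HEK293-derived receptor preparation, radioligand displacement, 1.5 h, filtration + scintillation read. Loss of bound signal scored vs DMSO. Single-point 25 uM in duplicate first, then concentration-response for actives.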
row,Compound,outcome
1,Nc1cc([N+](=O)[O-])ccc1Cl,inactive
2,O=C(O)C[C@H](O)C[C@H](O)/C=C/c1c(C2CC2)nc2ccccc2c1-c1ccc(F)cc1,inactive
3,NC(=O)c1ccccc1Cl,inactive

# Biological target: D(1A) dopamine receptor (Homo sapiens) (UniProt P21728)
# Sequence (P21728 whole entry, looked up): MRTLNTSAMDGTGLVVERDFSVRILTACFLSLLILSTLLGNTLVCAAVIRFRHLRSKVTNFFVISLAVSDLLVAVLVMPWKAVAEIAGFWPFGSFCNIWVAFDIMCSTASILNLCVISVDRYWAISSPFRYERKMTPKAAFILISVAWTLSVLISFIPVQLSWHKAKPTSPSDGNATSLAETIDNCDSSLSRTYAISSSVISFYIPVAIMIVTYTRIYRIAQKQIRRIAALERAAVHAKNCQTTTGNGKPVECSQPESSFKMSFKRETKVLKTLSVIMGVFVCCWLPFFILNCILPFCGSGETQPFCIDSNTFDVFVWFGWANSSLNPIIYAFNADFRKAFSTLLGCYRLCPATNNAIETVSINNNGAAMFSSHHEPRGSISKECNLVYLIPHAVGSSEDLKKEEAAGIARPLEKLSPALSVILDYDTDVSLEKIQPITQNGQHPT
# Test: NVS_GPCR_hDRD1: NovaScreen (NVS) G Protein-Coupled Receptor Assay for human Dopamine Receptor D1 (DRD1) (AID 2283269)
# Summary of the method: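 Extracted HEK293 DRD1 is incubated 1 h with compound and a tritiated or iodinated radioligand, then filtered and counted. Screening runs 25 uM in duplicate with on-plate positive and negative controls.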
row,Compound,outcome
1,c1ccc2sc(SN(C3CCCCC3)C3CCCCC3)nc2c1,inactive
2,Cc1ccc2n[nH]nc2c1,inactive
3,CC(C)c1ccc(C(C)C)cc1,inactive
4,CCCCNC(=O)NS(=O)(=O)c1ccc(C)cc1,inactive

# Biological target: Muscarinic acetylcholine receptor M2 (Homo sapiens) (UniProt P08172)
# Sequence (P08172 whole entry, looked up): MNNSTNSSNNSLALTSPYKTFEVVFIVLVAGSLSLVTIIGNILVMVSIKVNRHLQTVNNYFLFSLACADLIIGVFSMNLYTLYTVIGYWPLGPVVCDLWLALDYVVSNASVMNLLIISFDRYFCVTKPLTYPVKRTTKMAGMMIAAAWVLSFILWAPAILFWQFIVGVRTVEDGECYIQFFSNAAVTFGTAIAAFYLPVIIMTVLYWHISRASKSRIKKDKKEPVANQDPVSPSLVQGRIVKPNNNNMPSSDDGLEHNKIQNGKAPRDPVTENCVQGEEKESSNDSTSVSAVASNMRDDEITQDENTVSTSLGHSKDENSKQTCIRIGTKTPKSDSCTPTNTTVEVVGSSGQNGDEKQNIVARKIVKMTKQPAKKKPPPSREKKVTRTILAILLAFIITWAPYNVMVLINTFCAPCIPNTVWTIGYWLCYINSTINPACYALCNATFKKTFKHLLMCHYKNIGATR
# Test: NVS_GPCR_hM2: NovaScreen (NVS) G Protein-Coupled Receptor Assay for human Muscarinic, M2 Receptor (AID 2283273)
# Summary of the method: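 CHO-expressed human M2 receptor preparation, competitive displacement of a radioligand read by filter-based scintillation counting after 1 h. Single 25 uM duplicate screen, then concentration-response follow-up of actives; DMSO baseline.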
Compound,outcome,AC50
CC(C)(CO)[N+](=O)[O-],inactive,
CN(CCOc1ccc(CC2SC(=O)NC2=O)cc1)c1ccccn1 (stereo not given),,13.2 µM (active)
CNC[C@H](O)c1cccc(O)c1,,29.7 µM (active)

# Biological target: human Thromboxane A2 Receptor (TXA2), TBXA2R (gene 6915) (UniProt P21731)
# Sequence (P21731 whole entry, looked up): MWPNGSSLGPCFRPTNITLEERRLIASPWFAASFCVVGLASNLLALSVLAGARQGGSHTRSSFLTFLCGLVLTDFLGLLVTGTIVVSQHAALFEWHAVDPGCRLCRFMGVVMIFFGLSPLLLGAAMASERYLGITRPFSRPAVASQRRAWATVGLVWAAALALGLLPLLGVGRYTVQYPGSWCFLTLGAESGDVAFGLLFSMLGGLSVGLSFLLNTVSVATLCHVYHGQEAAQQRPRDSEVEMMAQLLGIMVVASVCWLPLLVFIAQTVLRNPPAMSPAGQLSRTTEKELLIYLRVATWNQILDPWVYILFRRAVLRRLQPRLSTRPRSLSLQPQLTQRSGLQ
# Test: NVS_GPCR_hTXA2: NovaScreen (NVS) G Protein-Coupled Receptor Assay for human Thromboxane A2 Receptor (TXA2) (AID 2283282);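 note: actives reduce bound radioligand signal relative to DMSO baseline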
# Summary of the method: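 Human platelet-derived receptor preparation incubated with test chemical and radiolabelled ligand for 1 hour, cell-free. Bound label was separated by filtration and counted; displacement relative to DMSO controls gave activity, screened at 25 uM, then titrated.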
Compound,outcome,AC50
CCCCOCCOCCOCCOCCO,inactive,
O=C1CCc2ccccc2O1,inactive,
CCCCCCCCCC=O,inactive,
CCCCCCCCC=O,inactive,
BrC1CCC(Br)C(Br)CCC(Br)C(Br)CCC1Br (stereo not given),,11.1 µM (active)
CN(CCOc1ccc(CC2SC(=O)NC2=O)cc1)c1ccccn1 (stereo not given),,1.45 µM (active)

# Biological target: human Opioid Receptor Mu (Opiate Mu), OPRM1 (gene 4988) (UniProt P35372)
# Sequence (P35372 whole entry, looked up): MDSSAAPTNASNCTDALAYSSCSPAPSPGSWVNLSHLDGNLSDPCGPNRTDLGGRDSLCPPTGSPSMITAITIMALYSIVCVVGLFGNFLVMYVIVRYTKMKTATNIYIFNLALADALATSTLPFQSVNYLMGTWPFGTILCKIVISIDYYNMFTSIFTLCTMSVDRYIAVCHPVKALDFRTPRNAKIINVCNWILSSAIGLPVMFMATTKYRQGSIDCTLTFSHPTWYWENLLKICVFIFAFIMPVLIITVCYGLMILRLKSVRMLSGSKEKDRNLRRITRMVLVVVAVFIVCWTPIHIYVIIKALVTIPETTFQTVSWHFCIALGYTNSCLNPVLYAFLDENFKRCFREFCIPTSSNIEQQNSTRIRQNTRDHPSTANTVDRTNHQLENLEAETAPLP
# Test: NVS_GPCR_hOpiate_mu: NovaScreen (NVS) G Protein-Coupled Receptor Assay for human Opioid Receptor Mu (Opiate Mu) (AID 2283290);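 note: hits lower bound tracer signal versus DMSO meaning displacement of the ligand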
# Summary of the method: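 Here, radioligand binding to CHO-extracted receptor was measured after 2.5 h using filter-based scintillation detection. Initial single-concentration screening used 25 uM in duplicate with plate controls; confirmed actives went to concentration-response testing.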
Compound,outcome,AC50
Nc1cc([N+](=O)[O-])ccc1Cl,inactive,
CCc1c(C)cc(N)c(CC)c1N,,13 µM (active)
Cc1ccc2sc3cccc(C)c3c2c1,inactive,
CCCOCC(C)O (stereo not given),,14.8 µM (active)
